Assay results taken from PubChem BioAssay AID1259240 (Keith Lab, Institute of Cancer Science, University of …, 2017).
Values without a mark were called inactive. The source made the active and inactive calls. Cut-off read from the data, not from the text of the source: active = fold change mostly below about -2 (no sharp cut-off); inactive = mostly above about -1.8.

experiment: modulation of TERT promoter-driven luciferase – cell-based, luciferase reporter, human, primary screen (AID 1259240); settings: A2780 TERT promoter luciferase reporter, 16 h; at 20 µM, fold versus average of vehicle-only wells

SMILES	fold change	outcome
Cc1ccc(-c2cc(C(F)F)n3ncc(C(=O)N4CCC(C)CC4)c3n2)cc1	1.16	
CCCCN1C(=O)/C(=c2\sc3nc(-c4cc(OC)c(OC)c(OC)c4)nn3c2=O)c2ccccc21	-1.17	
CCN1CCN(CCNc2cc(C)nc3c(-c4ccc(OC)c(OC)c4)c(C)nn23)CC1	-1.31	
c1ccc(COc2ccc(Oc3nc(N4CCOCC4)nc(N4CCOCC4)n3)nn2)cc1	-1.03	
Cc1ccc(-c2cc(C(F)F)n3ncc(C(=O)Nc4cccnc4Cl)c3n2)cc1	-1.66	
CCC(CC)COC(=O)C1=C(C)NC(=O)CC1c1ccccc1C (stereo not given)	1.08	
COc1ccc(OC)c(S(=O)(=O)c2cc3cccc(OC)c3oc2=O)c1	-1.07	
CCSC1=NSC2=NC(=O)/C(=C\c3coc4ccccc4c3=O)C(=N)N12	1.16	
COc1ccccc1OCC(O)Cn1c(=N)n(CCN2CCOCC2)c2ccccc21 (stereo not given)	-1.29	
CCOC(=O)C1=C(CS(=O)(=O)c2ccccc2)NC(=O)NC1c1cc(OC)c(OC)cc1OC (stereo not given)	1.83	
CCN(CC)c1ccc2cc(C(=O)O)c(=O)oc2c1	1.12	
Cc1noc(C(=O)N2CCN(c3ccccc3)CC2)c1Cl	-1.23	
Cc1ccc(S(=O)(=O)NCCOc2nc(N(C)C)nc(N3CCOCC3)n2)cc1	-1.03	
CCOC(=O)C1CCCN(c2c(N3CCC(N4CCCCC4)CC3)c(=O)c2=O)C1 (stereo not given)	-1.11	
O=C(NCc1cccnc1)c1cccc(NC2=NC3CS(=O)(=O)CC3S2)c1 (stereo not given)	-1.24	
Cc1cc(C)c2c(=O)n(CC(=O)NCCC3=CCCCC3)sc2n1	1.18	
O=c1[nH]c(-c2ccc3nsnc3c2)nc2ccccc12		inactive
CCOC(=O)C1CCN(c2c(N3CCC(C(=O)OCC)CC3)c(=O)c2=O)CC1	1.06	
N#Cc1cn(CC(=O)NCCc2c[nH]c3ccccc23)c2ccccc12	-1.14	
COc1cc(OC)c(-c2nc(-c3cccnc3)no2)cc1OC	1.51	

SMILES	fold change	outcome
O=C(O)Cn1c(O)c(C2=c3ccccc3=NC2=O)sc1=S		inactive
O=C(NCc1ccccc1Cl)c1c(-n2cccc2)sc2c1CCC2	-1.05	
CCOC(=O)N1CCC(Nc2c(NCCN3CCCCC3CC)c(=O)c2=O)CC1 (stereo not given)	-1.19	
O=C(NCc1ccncc1)c1cc(-c2ccc3c(c2)OCO3)nc2ccccc12	-1.04	
CC1CC(C)CN(C(=O)C2CCC(CNS(=O)(=O)c3cccc4nsnc34)CC2)C1 (stereo not given)	-1.1	
c1ccc2c(c1)CCN2c1nnc(Cc2ccncc2)c2ccccc12	-1.29	
Cc1ccc(-c2cc(C(F)F)n3ncc(C(=O)NCc4cccnc4)c3n2)cc1	-1.5	
CCOC(=O)CNC(=O)CSc1nc(C)nc2c1c(=O)n(C)c(=O)n2C	1.49	
Cn1c(-c2ccc(N)cc2)nc2cc(N)ccc21	-1.51	
NC(=O)c1sc2nc(C3CC3)cc(-c3ccc(Br)cc3)c2c1N	-1.28	
Cc1cc(C)nc(SCC(=O)Nc2ccc(S(=O)(=O)Nc3onc(C)c3C)cc2)n1	1.02	
O=C(CCN1C(=O)c2ccccc2S1(=O)=O)Nc1cc(Cl)ccc1Cl	1.22	
CCN1CCN(C(=O)CN2C(=O)COc3ccc(S(=O)(=O)N4CCC(C)CC4)cc32)CC1	1.16	
O=C(Cn1ncc2c3ccccc3n(Cc3ccccc3)c2c1=O)N1CCCC1	-1.21	
COc1ccc(S(=O)(=O)n2nc(-c3ccc(OC)cc3OC)cc2N)cc1	1.19	
Cc1nc(SCC(=O)c2ccccc2)c2c(=O)n(C)c(=O)n(C)c2n1	1.14	
CC1(C)NC(=O)N(CC(O)COc2ccccc2)C1=O (stereo not given)	-1.3	
CN(C)S(=O)(=O)c1cccc(-c2cn3cccnc3n2)c1	-2.07 (active)	
CN(CC(=O)Nc1nccs1)S(=O)(=O)c1ccc2c(c1)n(C)c(=O)c(=O)n2C	1.27	
CCSc1nc2ccccc2n1S(=O)(=O)c1ccccc1	-2.48 (active)	
